An excerpt weighted towards active compounds, which were near 1.5% of everything screened.
sPLA2-III inh – Inhibits HGIII-sPLA2 liposome hydrolysis, primary screen; Q9NZ20; QFRET BODIPY PC-A2 liposome hydrolysis, fluorescence; inhibition, % at 12.2 µM; 370,000 tested, 0.56% active;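 active = inhibition above mean plus 3 SD of compounds lying within the high and low control bounds, cut at about 19% in these data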
AI-2 QS mod – modulates the Vibrio harveyi AI-2 quorum sensing system; Vibrio harveyi JMH597 AI-2 luminescence/OD600 ratio, 9 h; stronger effect = lower value; strain lacks LuxN and CqsS sensors; 0 = neutral-control median; activity change, % at 7.5 µM; 300,000 tested, 0.4% active; in the data active = activity change below about -75%, passing the limit was not always enough; inconclusive = no clear call, values can overlap the other calls;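 also: luminescence divided by OD600 gain over 9 h not by final OD600 alone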
ARNT-TACC3 inh – disrupts binding between human ARNT and TACC3; AID 623870; inhibition, % at 9.99 µM; AlphaScreen His-ARNT PAS-B/GST-TACC3 binding, luminescence; TACC3 fragment carries E629A point mutation; 390,000 tested, 0.66% active;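 active = mean inhibition of replicates at least 50% and at least half of replicates each reaching 50%; inconclusive = half or more replicates reach 50% but mean below 50%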
Rin1 Abl inh – human Rin1-Abl interaction inhibition | P00519+Q13671 | TR-FRET Rin1/Abl binding, biochemical | inhibition, % at 7.35 µM | 360,000 tested, 0.4% active; in the data active = inhibition above about 5%, passing the limit was not always enough
JMH597 growth rt – retest: blocks Vibrio harveyi JMH597 growth. shares compounds with AI-2 QS mod. OD600 absorbance, 9 h; lacks LuxN and CqsS sensors. growth inhibition, % at 7.5 µM. 750 tested, 1% active. AID 2726;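 active = every replicate shows growth inhibition above 50%; inconclusive = at least half, but not all, replicates pass that cutoff; inactive = fewer than half of replicates pass it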
BB721 lum counter – retest counter-screen: lowers luminescence of constitutive-QS Vibrio harveyi BB721. 750 tested, 95% active. inhibition, % at 7.5 µM. 9 h. AID 2727. shares compounds with AI-2 QS mod;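 active = inhibition above about 80% in every replicate, not just on average, limit read from the data; inconclusive = at least half of replicates past the limit, but not all; inactive = fewer than half of replicates past the limit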
BB721 growth rt – retest Vibrio harveyi BB721 growth inhibition; shares compounds with AI-2 QS mod; OD600 absorbance, 9 h; growth inhibition, % at 7.5 µM; 750 tested, 3% active; AID 2728;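 active = every replicate shows growth inhibition above 50%; inconclusive = at least half but not all replicates above 50% inhibition; inactive = under half of replicates above 50% inhibition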
AI-2 QS JMH597 – Vibrio harveyi AI-2 signaling luminescence modulation – JMH597 strain, confirmation; shares compounds with AI-2 QS mod; Vibrio harveyi JMH597 AI-2 quorum sensing luminescence, 9 h; luxN and CqsS knockout, AI-2 only; inhibition, % at 7.5 µM; 750 tested, 97% active;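 active = every replicate shows more than 75% inhibition of signal versus neutral control wells; inconclusive = half to three quarters of replicates exceed 75% inhibition; inactive = fewer than half of replicates exceed 75% inhibition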
Hits are given with their value; n = inactive; u = inconclusive; x = not tested or not shown.

SMILES	sPLA2-III inh	AI-2 QS mod	ARNT-TACC3 inh	Rin1 Abl inh	JMH597 growth rt	BB721 lum counter	BB721 growth rt	AI-2 QS JMH597
COc1ccc(OCC(=O)Nc2ccc(S(=O)(=O)N3CCCC3)cc2)cc1	n	u	n	n	n	95	n	99
Cc1ccc(NC(=O)Cn2nnc3ccccc3c2=O)cc1	n	-84	n	n	n	97	n	98
COCC(=O)N/N=C/c1c(C)[nH]n(-c2ccccc2)c1=O	n	n	x	n	x	x	x	x
CC(C)NC(=O)Nc1ccc2c(c1)CC(=O)N([C@H](C)CO)C[C@@H](C)[C@H](CN(C)Cc1ccc(-c3ccccc3)cc1)O2	x	x	n	x	x	x	x	x
O=C(Cn1nnc2ccccc2c1=O)Nc1ccc(S(=O)(=O)N2CCOCC2)cc1	n	-97	n	n	n	99	n	100
N#CCC[C@H]1CC[C@]2(CCCN(Cc3cccc4ccccc34)C2)O1	n	x	x	x	x	x	x	x
O=C(CNC(=O)c1ccco1)Nc1ccc(S(=O)(=O)N2CCCC2)cc1	n	-94	n	n	n	98	n	99
COc1ccc(NC(=O)N(C)C[C@@H]2Oc3ccc(NC(=O)Nc4cccc5ccccc45)cc3C(=O)N([C@H](C)CO)C[C@H]2C)cc1	x	x	n	x	x	x	x	x
CCCN1C[C@@H](C)[C@H](OC)CN(C)C(=O)c2cc(NS(C)(=O)=O)ccc2OC[C@@H]1C	x	x	n	x	x	x	x	x
c1ccc(OCc2nc(-c3cccs3)no2)cc1	n	-84	n	n	n	96	n	97
CCNC(=O)Nc1ccc2c(c1)C(=O)N(C)[C@@H]1CC[C@@H](CC(=O)N[C@@H](C)c3ccccc3)O[C@@H]1CO2	x	x	n	x	x	x	x	x
c1ccc2oc(SCc3cn4ccccc4n3)nc2c1	n	-78	n	n	n	92	n	95
CCCOC(=O)c1ccc(NS(=O)(=O)c2cccs2)cc1	n	-86	n	n	n	89	n	99
COc1ccccc1C#Cc1ccc([C@H]2[C@@H](CO)N3CCCCN(C(=O)C4CC4)C[C@H]23)cc1	x	x	n	x	x	x	x	x
O=C(Cc1ccc(Cl)cc1)N/N=C/c1ccncc1	n	-81	n	n	n	92	n	92
Cn1c(=O)n(C)c2cc(NC(=O)CCl)ccc21	n	-88	n	n	n	87	n	89
C[C@H]1CN([C@@H](C)CO)C(=O)c2cc(-c3ccc(C#N)cc3)cnc2O[C@H]1CN(C)C(=O)CN(C)C	x	x	n	x	x	x	x	x
CCc1nnc(NC(=O)CSc2ccc(-c3ccco3)nn2)s1	n	-83	n	n	n	94	n	96
CO[C@H]1CN(C)C(=O)c2cc(NS(=O)(=O)c3cn(C)cn3)ccc2OC[C@@H](C)N(C)C[C@@H]1C	x	x	n	x	x	x	x	x
CN(C)C(=O)C[C@@H]1CC[C@@H](NC(=O)C2CCOCC2)[C@@H](CO)O1	x	x	n	x	x	x	x	x
COc1cc(NC(=O)Cn2ncc(Cl)c(Cl)c2=O)c(C)cc1[N+](=O)[O-]	n	-80	n	n	n	93	n	94
Cc1cc(NS(=O)(=O)c2ccc(NC(=O)COc3ccc(Cl)cc3)cc2)no1	n	-87	n	n	n	93	n	91
O=C(NCc1ccccc1)[C@H]1[C@H](CO)[C@H]2Cn3c(ccc(-c4cccc(F)c4)c3=O)[C@@H]1N2	x	x	n	x	x	x	x	x
O=C(NNC(=O)C1CCN(S(=O)(=O)c2ccc(Cl)cc2)CC1)c1ccc(Cl)cc1	n	n	n	n	x	x	x	x
c1ccc(OCCSc2nc3ccccc3o2)cc1	n	-80	n	n	n	94	n	96
SMILES	sPLA2-III inh	AI-2 QS mod	ARNT-TACC3 inh	Rin1 Abl inh	JMH597 growth rt	BB721 lum counter	BB721 growth rt	AI-2 QS JMH597
O=S(=O)(N[C@@H]1CC[C@@H](CCn2cc(-c3cccc(F)c3)nn2)O[C@H]1CO)c1ccccc1	x	x	n	x	x	x	x	x
O=C(COC(=O)c1ccc(Br)o1)Nc1cccc(S(=O)(=O)N2CCCCC2)c1	n	x	n	n	x	x	x	x
c1ccc(CSc2nnc(-c3ccco3)o2)cc1	n	-87	n	n	n	95	n	96
c1ccc(-c2noc(CSc3nc4ccccc4o3)n2)cc1	n	u	n	n	n	87	n	94
O=C(NNc1nc2cc3c(cc2s1)OCCO3)c1ccccc1	n	-93	x	n	n	98	n	98
CC1=Nc2cc(C(=O)NCC3CCCO3)ccc2Sc2ccc(C)cc21 (stereo not drawn)	n	n	n	n	x	x	x	x
Cc1sc2ncnc(OCC(=O)c3ccc(S(=O)(=O)N4CCCC4)cc3)c2c1C	n	-90	n	n	u	98	69	99
Cc1ccc(C(=O)NCCc2ccc(S(=O)(=O)N3CCCC3)cc2)cc1	n	-79	n	n	n	93	n	96
Cc1cc(C(=O)Nc2cccc3c2O[C@H](CN(C)Cc2ccccc2)[C@H](C)CN([C@H](C)CO)C3=O)n(C)n1	x	x	n	x	x	x	x	x
O=C(Cc1ccc(Cl)cc1)N/N=C/c1cccc(O)c1	n	-95	n	n	n	97	n	98
O=C(Nc1ccc(Oc2cccc3ccccc23)cc1)c1ccco1	n	-88	n	n	n	95	n	93
O=C(COc1ccc(Cl)cc1Cl)Nc1nnc(C2=COCCO2)o1	n	n	n	n	x	x	x	x
O=C(Cn1c(=O)sc2ccccc21)Nc1ccc(S(=O)(=O)N2CCCC2)cc1	n	-97	x	n	n	99	n	99
Cc1ccc(NC(=O)Cn2nnc3ccccc3c2=O)cc1C	n	-93	n	n	n	99	n	99
CCCC(=O)Nc1ccc2c(c1)C(=O)N(C)C[C@@H](OC)[C@@H](C)CN(C(=O)c1ccncc1)[C@H](C)CO2	x	x	n	x	x	x	x	x
O=C(NNS(=O)(=O)c1ccc(Cl)cc1)c1ccc(S(=O)(=O)N2CCCCC2)cc1	n	-97	n	n	n	100	n	100
Cc1ccc(OCC(=O)Nc2ccc(S(=O)(=O)N3CCCC3)cc2)cc1	n	u	x	n	n	92	n	99
C[C@H]1CN([C@@H](C)CO)S(=O)(=O)c2ccc(Br)cc2O[C@@H]1CN(C)C(=O)CN(C)C	x	x	n	x	x	x	x	x
CN1CC(=O)N(CC(=O)Nc2cc(Cl)cc(Cl)c2)C1=O	n	-94	n	n	n	98	n	99
COc1ccc(CSc2nc3ccccc3[nH]2)cc1	n	-85	n	n	n	92	n	96
O=S(=O)(NC1CCN(Cc2ccc(OCCO)cc2)CC1)c1cc(Cl)ccc1Cl	x	x	n	x	x	x	x	x
O=C(COC(=O)c1ccc(Br)o1)Nc1ccc(S(=O)(=O)N2CCCC2)cc1	n	-94	n	n	n	99	n	100
Clc1cccc(OCc2nc(-c3ccncc3)no2)c1	n	-88	x	n	n	96	n	97
O=C(OC1CCCCC1)c1ccc(NC(=O)c2ccco2)cc1	n	-79	n	n	n	85	u	90
Cc1ccc(CSc2nnc(-c3ccco3)o2)cc1	n	-82	x	n	n	96	n	98
C[C@@H]1CN([C@H](C)CO)C(=O)c2cc(NC(=O)C3CCCCC3)ccc2O[C@@H]1CN(C)Cc1ccc(C(=O)O)cc1	x	x	n	x	x	x	x	x

Source: PubChem BioAssay (several laboratories)
